These results are taken from PubChem BioAssay (Tox21).

Assay [1] in a line: qHTS assay to identify small molecule antagonists of the peroxisome proliferator-activated receptor delta (PPARd) signaling pathway - cell viability counter screen (AID 743213; active = well fitted curve in the direction sought with a large enough effect in the repeat runs; an effect the other way counts as inactive or inconclusive; note: nearly all actives have a fitted effect of over 50% in size). The method, boiled down: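 Same-well viability: cells pre-incubated 5 h, dosed with compound plus 300 nM L165041, kept 17 h at 37 C, FRET substrate 2 h RT, then CellTiter-Glo 30 min RT and luminescence.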
For orientation: In qHTS, concentration-response curves come from the screen itself.

A short description of assay [2]: qHTS assay to identify small molecule agonists of the farnesoid-X-receptor (FXR) signaling pathway - cell viability counter screen (AID 743218; active = well fitted curve in the direction sought with a large enough effect in the repeat runs; an effect the other way counts as inactive or inconclusive; note: nearly all actives have a fitted effect of over 45% in size). A digest of the protocol: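 Parallel cytotoxicity test: compound-treated (16 h, 37 C) HEK 293T FXR-bla reporter cells were lysed with CellTiter-Glo and luminescence recorded.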
Assay [3] in a line: qHTS assay to identify small molecule antagonists of the farnesoid-X-receptor (FXR) signaling pathway - cell viability counter screen (AID 743221; active = well fitted cell-killing curve with a large enough effect in the repeat runs, not every such curve was filed as active; note: nearly all actives have a fitted effect of over 50% in size). The method, boiled down:
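Cytotoxicity counter screen run in the FXR-bla reporter wells: HEK 293T cells exposed to compound with 50 uM (final) chenodeoxycholic acid for 16 h, 37 C, then viability measured by CellTiter-Glo luminescence after 30 min, room temperature.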

The nature of assay [4]: qHTS assay to identify small molecule agonists of the NFkB signaling pathway (AID 1159509; active = well fitted curve in the direction sought with a large enough effect in the signal ratio in the repeat runs, not every such curve was filed as active; the % refers to the signal ratio; note: series mostly up to about 61 µM). A digest of the protocol: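 NFkB-bla ME-180 cells carry a beta-lactamase reporter under an NF-kB response element. They were plated overnight, then exposed to compounds for 5 h at 37 C. Read-out is LiveBLAzer FRET after 1.5 hr at room temperature (405 nm excitation; 460/530 nm emission).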

A short description of assay [5]: qHTS assay to identify small molecule agonists of the NFkB signaling pathway - cell viability counter screen (AID 1159515). Note: series mostly up to about 61 µM; nearly all actives have a fitted effect of over 55% in size. The method, boiled down: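 Using the same wells as the NFkB reporter read, ME-180 NFkB-bla cells given compounds for 5 hr were assessed for viability via CellTiter-Glo, with luminescence taken after a 30 min room-temperature incubation.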
Assay [6] can be described thus: qHTS assay to identify small molecule agonists of the endoplasmic reticulum stress response signaling pathway (AID 1159516; active = well fitted activation curve with a large enough effect in the signal ratio in the repeat runs, not every such curve was filed as active; the % refers to the signal ratio). A digest of the protocol: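 An ESRE-bla HeLa cell assay: compounds were pin-transferred from DMSO onto overnight-plated cells and left 5 hr at 37 C. Substrate was then loaded for 2 hr at room temperature before reading fluorescence at 460 nm and 530 nm.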

A short description of assay [7]: qHTS assay to identify small molecule antagonists of the retinoid-related orphan receptor gamma (ROR-gamma) signaling pathway - cell viability counter screen (AID 1159520; active = well fitted curve in the direction sought with a large enough effect in the repeat runs; an effect the other way counts as inactive or inconclusive; note: nearly all actives have a fitted effect of over 50% in size). The method, boiled down:
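Tet-on ROR gamma CHO cells were given compounds for 2 hr, then doxycycline hyclate at 1 uM final, and incubated 16 hr at 37 C. Viability was measured as ATP content by CellTiter-Glo luminescence.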

A short description of assay [8]: qHTS assay to identify small molecule agonists of the AP-1 signaling pathway - cell viability counter screen (AID 1159525). Note: nearly all actives have a fitted effect of over 55% in size. The method, boiled down:
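AP-1-bla ME-180 cells in Opti-MEM with 0.5% dialyzed FBS, compound exposure 5 h at 37 C in 15-point titration. Viability read in the same wells as ATP content by CellTiter-Glo luminescence, normalised to tetra-n-octylammonium bromide and DMSO controls.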

Assay [9] addresses Retinoic acid receptor RXR-alpha (Homo sapiens) (UniProt P19793). Description: qHTS assay to identify small molecule agonists of the RXR signaling pathway (AID 1159527). Note: nearly all actives have a fitted effect of over 35% in size. A digest of the protocol: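 Agonist-mode beta-lactamase reporter assay: HEK 293T RXR-alpha-UAS-bla cells treated 16 hr at 37 C with compounds, 9-cis retinoic acid as positive control. LiveBLAzer FRET substrate, 405 nm excitation, 460/530 nm emission.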

Assay [10] in a line: qHTS assay to identify small molecule agonists of the AP-1 signaling pathway (AID 1159526).
In assay [11] the target is Peroxisome proliferator-activated receptor delta (Homo sapiens) (UniProt Q03181). Description: qHTS assay to identify small molecule agonists of the peroxisome proliferator-activated receptor delta (PPARd) signaling pathway (AID 743212). A digest of the protocol:
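GeneBLAzer UAS-bla HEK293H cells carrying a PPARδ construct were exposed to compounds at 37 °C. Beta-lactamase activity was read by FRET fluorescence after 2 h at room temperature with LiveBLAzer B/G substrate.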

Assay [12] has the same target. Description: qHTS assay to identify small molecule antagonists of the peroxisome proliferator-activated receptor delta (PPARd) signaling pathway (AID 743215; active = well fitted inhibition curve with a large enough effect in the signal ratio in the repeat runs, not every such curve was filed as active; the % refers to the signal ratio;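 note: cells stimulated with agonist L165041 at 300 nM final during compound exposure; series mostly up to about 62 µM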). The method, boiled down:
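HEK293H UAS-bla, PPARd; agonist L165041 300 nM final with cpd in DMSO; 37 C 17 h; FRET substrate, RT 2 h; fluorescence intensity.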

Assay [13] concerns the target Bile acid receptor (Homo sapiens) (UniProt Q96RI1). Description: qHTS assay to identify small molecule antagonists of the farnesoid-X-receptor (FXR) signaling pathway (AID 743217; active = well fitted inhibition curve with a large enough effect in the signal ratio in the repeat runs, not every such curve was filed as active; the % refers to the signal ratio). A digest of the protocol: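 GeneBLAzer FXR-UAS-bla HEK 293T, CDCA-stimulated (50 uM final). Compound treatment 16 h, 37 °C. Detection: beta-lactamase cleavage of B/G FRET substrate, fluorescence.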

The target is the same in assay [14]. Description: qHTS assay to identify small molecule agonists of the farnesoid-X-receptor (FXR) signaling pathway (AID 743220; active = well fitted activation curve with a large enough effect in the signal ratio in the repeat runs, not every such curve was filed as active; the % refers to the signal ratio). The method, boiled down: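 Beta-lactamase reporter under UAS control in GeneBLAzer FXR HEK 293T cells (5000/well) measured with LiveBLAzer FRET substrate after 2 h at room temperature. Compound exposure lasted 16 h at 37C.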
Assay [15] deals with Vitamin D3 receptor (Homo sapiens) (UniProt P11473). Description: qHTS assay to identify small molecule agonists of the vitamin D receptor (VDR) signaling pathway (AID 743222). The method, boiled down: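 In VDR-bla cells, compound-induced beta-lactamase expression is quantified by FRET substrate fluorescence. Treatment lasts 16 h at 37C; substrate develops 2 h at room temperature.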
Sequence of Vitamin D3 receptor (Homo sapiens) (P11473 whole entry, looked up): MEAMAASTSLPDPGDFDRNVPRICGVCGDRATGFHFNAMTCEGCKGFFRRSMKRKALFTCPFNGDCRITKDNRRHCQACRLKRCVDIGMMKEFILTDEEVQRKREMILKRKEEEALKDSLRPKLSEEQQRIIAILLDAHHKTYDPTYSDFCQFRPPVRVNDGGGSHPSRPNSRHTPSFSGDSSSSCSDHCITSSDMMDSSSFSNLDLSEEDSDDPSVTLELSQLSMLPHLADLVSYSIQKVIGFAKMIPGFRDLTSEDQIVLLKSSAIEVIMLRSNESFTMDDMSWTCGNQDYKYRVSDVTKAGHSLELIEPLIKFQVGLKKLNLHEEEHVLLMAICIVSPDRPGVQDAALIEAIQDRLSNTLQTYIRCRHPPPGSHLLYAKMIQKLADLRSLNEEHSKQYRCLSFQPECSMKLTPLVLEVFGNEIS

Assay [16] is described as follows: qHTS assay to identify small molecule antagonists of the vitamin D receptor (VDR) signaling pathway - cell viability counter screen (AID 743225; active = well fitted curve in the direction sought with a large enough effect in the repeat runs; an effect the other way counts as inactive or inconclusive; note: nearly all actives have a fitted effect of over 50% in size). The method, boiled down:
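Cytotoxicity counter screen read by CellTiter-Glo luminescence (30 min, room temperature) in the same wells as the VDR-bla antagonist readout. HEK 293T VDR-UAS-bla cells had 16 h at 37C with compound and 3 nM (final) 1-alpha,25-dihydroxyvitamin D3, then 2 h with FRET substrate.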

In assay [17] the target is Nuclear receptor ROR-gamma (Homo sapiens) (UniProt P51449). Description: qHTS assay to identify small molecule antagonists of the retinoid-related orphan receptor gamma (ROR-gamma) signaling pathway (AID 1159521; active = well fitted curve in the direction sought with a large enough effect in the repeat runs; an effect the other way counts as inactive or inconclusive; note: nearly all actives have a fitted effect of over 50% in size; note: potency is the fitted concentration of half-maximal effect). The method, boiled down: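 Antagonist read-out: drop in luminescence (ONE-Glo) from an RORE-LUC reporter in CHO cells with doxycycline-inducible ROR-gamma; 2 hr compound pretreatment, 1 uM doxycycline, 16 hr incubation at 37 C.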

Assay [18] has as its target Vitamin D3 receptor (Homo sapiens) (UniProt P11473). Briefly: qHTS assay to identify small molecule antagonists of the vitamin D receptor (VDR) signaling pathway (AID 743223; active = well fitted inhibition curve with a large enough effect in the signal ratio in the repeat runs, not every such curve was filed as active; the % refers to the signal ratio). The method, boiled down: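 Antagonist mode: compound added to VDR-bla cells alongside agonist 1alpha,25-dihydroxyvitamin D3 (3 nM final), incubation 16 h at 37C. Read-out is LiveBLAzer FRET fluorescence, 2 h at room temperature.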

Assay [19] in a line: qHTS assay to identify small molecule agonists of the vitamin D receptor (VDR) signaling pathway - cell viability counter screen (AID 743224; active = well fitted curve in the direction sought with a large enough effect in the repeat runs; an effect the other way counts as inactive or inconclusive). The method, boiled down: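 Plated VDR-bla cells (4 h, 37C) received compound, incubated 16 h, then LiveBLAzer substrate 2 h RT; CellTiter-Glo added afterwards, luminescence read at 30 min.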

Inconclusive results are not listed. Values without a mark were called inactive. The source made the active and inactive calls. Unless noted, calls come from the whole dose curve.

Sequence of Bile acid receptor (Homo sapiens) (Q96RI1 whole entry, looked up): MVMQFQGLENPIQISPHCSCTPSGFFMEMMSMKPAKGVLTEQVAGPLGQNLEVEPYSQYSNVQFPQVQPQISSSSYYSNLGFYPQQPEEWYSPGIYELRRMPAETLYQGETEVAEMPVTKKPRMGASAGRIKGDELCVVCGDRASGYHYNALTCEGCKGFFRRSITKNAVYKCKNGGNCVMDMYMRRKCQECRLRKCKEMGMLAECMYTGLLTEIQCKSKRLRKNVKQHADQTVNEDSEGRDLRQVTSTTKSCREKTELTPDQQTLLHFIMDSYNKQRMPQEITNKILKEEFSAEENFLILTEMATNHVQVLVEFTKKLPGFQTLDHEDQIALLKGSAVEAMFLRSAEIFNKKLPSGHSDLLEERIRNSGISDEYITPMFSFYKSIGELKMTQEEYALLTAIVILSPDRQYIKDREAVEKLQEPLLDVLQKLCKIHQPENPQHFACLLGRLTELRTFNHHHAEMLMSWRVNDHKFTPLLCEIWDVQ
Sequence of Peroxisome proliferator-activated receptor delta (Homo sapiens) (Q03181 whole entry, looked up): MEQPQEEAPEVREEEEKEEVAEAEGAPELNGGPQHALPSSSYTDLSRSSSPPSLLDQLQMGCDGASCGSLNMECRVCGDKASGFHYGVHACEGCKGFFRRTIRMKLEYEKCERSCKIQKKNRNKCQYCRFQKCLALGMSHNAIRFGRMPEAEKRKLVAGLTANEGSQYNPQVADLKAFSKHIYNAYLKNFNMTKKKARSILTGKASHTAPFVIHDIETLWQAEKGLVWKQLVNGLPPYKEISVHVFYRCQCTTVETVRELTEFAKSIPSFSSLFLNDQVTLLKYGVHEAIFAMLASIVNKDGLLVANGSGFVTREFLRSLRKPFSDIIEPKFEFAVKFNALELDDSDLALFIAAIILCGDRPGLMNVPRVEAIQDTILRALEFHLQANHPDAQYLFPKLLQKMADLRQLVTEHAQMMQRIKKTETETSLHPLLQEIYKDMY
Sequence of Retinoic acid receptor RXR-alpha (Homo sapiens) (P19793 whole entry, looked up): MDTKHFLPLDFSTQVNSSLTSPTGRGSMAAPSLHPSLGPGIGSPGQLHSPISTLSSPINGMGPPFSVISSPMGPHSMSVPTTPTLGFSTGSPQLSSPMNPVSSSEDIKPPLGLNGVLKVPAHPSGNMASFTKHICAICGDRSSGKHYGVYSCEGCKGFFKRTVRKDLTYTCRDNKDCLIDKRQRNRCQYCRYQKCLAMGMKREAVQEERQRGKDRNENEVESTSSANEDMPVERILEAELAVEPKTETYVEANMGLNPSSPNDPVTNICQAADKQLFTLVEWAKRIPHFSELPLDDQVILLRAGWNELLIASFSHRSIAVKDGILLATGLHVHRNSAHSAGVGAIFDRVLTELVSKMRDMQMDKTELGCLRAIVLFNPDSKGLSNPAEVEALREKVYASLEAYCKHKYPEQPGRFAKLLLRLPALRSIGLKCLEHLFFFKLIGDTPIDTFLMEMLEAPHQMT

Consider `O=C(CCC1CCN(Cc2ccccc2)CC1)c1ccc2c(c1)NCCCC2`, for which the Potency entry in assay [1], in assay [2], in assay [3], in assay [7] and in [9] was “inactive” in each case. Further, the result in [4], in assay [5], in assay [6] and in assay [8] was inactive.
For the molecule `N#C/C(=C1/SC[C@@H](c2ccc(Cl)cc2Cl)S1)n1ccnc1`, the Potency result in assay [1], in assay [2], in assay [3] and in assay [7] was “inactive” in each case. For the same molecule, the molecule was classed as inactive in assay [4], in assay [5], in assay [6], in [8] and in assay [10].
As for `CCCC1C(CC)=CC(CC)=CN1c1ccccc1` (stereo unspecified), the Potency result in [11], in assay [1], in [12], in [13], in assay [2] and in assay [14] was “inactive” each time. The Potency result in assay [3], in assay [7] and in [9] was “inactive” throughout. For the same molecule, the molecule was classed as inactive in assay [15], in assay [4], in [5], in [6], in assay [8] and in [10].
For the molecule `CCCCC(=O)O[C@]1(C(=O)CO)[C@@H](C)C[C@H]2[C@@H]3CCC4=CC(=O)C=C[C@]4(C)[C@@]3(F)[C@@H](O)C[C@@]21C`, the Potency entry in assay [11], in assay [12], in assay [3] and in [16] was “inactive” each time. In addition, the molecule was classed as inactive in assay [15], in assay [4], in assay [5], in assay [6] and in [8]. Further, in assay [17], the Potency is 30.6 µM (active).
As to `OCCSc1ccccc1`, the Potency result in assay [1], in assay [12], in [2], in assay [3], in assay [19] and in [16] was “inactive” each time. Moreover, the Potency result in [7] is “inactive”. For the same molecule, the molecule was called inactive in assay [15], in assay [18], in [4], in assay [5], in assay [6] and in assay [8]. In addition, the molecule was called inactive in assay [10].
`CCCCCCOC(=O)CCCCCCCC(=O)OCCCCCC`: the Potency entry in assay [11], in assay [1], in assay [12], in assay [3], in [19] and in [7] was “inactive” throughout. Moreover, in [9], the Potency result was “inactive”. The call in assay [15], in assay [18], in assay [4], in assay [5], in [6] and in assay [8] was inactive. Also, in assay [10], the result was inactive.
In the case of `CCCCC(CC)CNCC(CC)CCCC` (stereo unspecified), the Potency result in assay [11], in [1], in assay [12], in [13], in assay [2] and in [14] was “inactive” in each case. Also, the Potency entry in [3], in assay [19], in assay [16], in [17] and in assay [9] was “inactive” throughout. The molecule was classed as inactive in assay [15], in assay [4], in [5], in [6], in [8] and in assay [10].
Take `Cc1cnc(C)c(C)n1`: the Potency result in assay [1], in assay [12], in assay [2], in assay [3], in assay [19] and in [16] was “inactive” in each case. Besides, the Potency result in [7] was “inactive”. The molecule was called inactive in assay [15], in assay [4], in [5], in [6], in assay [8] and in [10].
For `CCCCCCCC/C=C\CCCCCCCC(=O)OC(CO)CO`, the Potency entry in [1], in assay [2], in [3], in assay [19] and in [9] was “inactive” each time. Also, the call in [4], in assay [5], in assay [6], in [8] and in assay [10] was inactive.
Turning to `O=C(O)c1cccnc1C(=O)O`, the Potency result in assay [1], in assay [2], in assay [3], in assay [19], in [16] and in assay [7] was “inactive” throughout. Further, the Potency entry in [17] and in assay [9] was “inactive” each time. Also, the call in assay [4], in assay [5], in [6], in assay [8] and in assay [10] was inactive.
Regarding `NC(=O)Nc1ccc(Cl)c(Cl)c1`, the Potency result in assay [11], in assay [1], in [12], in assay [13], in assay [2] and in assay [14] was “inactive” throughout. The Potency entry in assay [3], in [19] and in assay [16] was “inactive” throughout. Besides, the outcome in assay [15], in assay [18], in assay [4], in [5], in [6] and in assay [10] was inactive.
For the molecule `CNC(=O)N(c1ccccc1)c1ccccc1`, the Potency entry in [1], in assay [3], in assay [19] and in assay [16] was “inactive” throughout. Besides, the call in [4], in assay [5], in [6], in assay [8] and in assay [10] was inactive.
With `CC(CCc1ccc2c(c1)OCO2)NN` (stereo unspecified), the Potency result in assay [11], in assay [1], in [12], in assay [3], in [19] and in assay [16] was “inactive” in each case. The Potency entry in assay [7] and in assay [9] was “inactive” each time. Moreover, the molecule was called inactive in assay [4], in assay [5], in assay [6], in [8] and in assay [10].
